Measured values published in PubChem BioAssay (Tox21).
Several values for one entry are separate records, joined by “and”; a condition that tells them apart may be missing. Identical values can stand only once. Results filed as inconclusive are left out. Where a call stands in place of a potency, no number is given. The source holds several records for some structures; these can differ, active in one and inactive in another. Activity calls are given as the source filed them. Calls come from the whole dose curve; as a rule, active = well fitted curve in the direction sought with a large enough effect in the repeat runs; inconclusive = weak or mixed curves; inactive = no such curve, though single readings can be large; an effect the other way counts as inactive or inconclusive.

target: Cytochrome P450 1A2 (Homo sapiens) (UniProt P05177); experiment: Cytochrome P450 Family 1 Subfamily A Member 2 (CYP1A2) small molecule antagonists: luciferase reporter qHTS assay (AID 1671199); details: P450-Glo CYP1A2 enzyme, luciferin luminescence, 1 h; series mostly up to 115 µM
In short: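 Steps: enzyme-substrate mix dispensed; test compounds and furafylline control pinned in; 10 min room temperature; NADPH regeneration solution added, 1 h; reaction stopped with luciferin detection reagent; luminescence read after 20 min.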
Note: nearly all actives have a fitted effect of over 50% in size.
Potency is the fitted concentration of half-maximal effect.

Sequence of Cytochrome P450 1A2 (Homo sapiens) (P05177 whole entry, looked up): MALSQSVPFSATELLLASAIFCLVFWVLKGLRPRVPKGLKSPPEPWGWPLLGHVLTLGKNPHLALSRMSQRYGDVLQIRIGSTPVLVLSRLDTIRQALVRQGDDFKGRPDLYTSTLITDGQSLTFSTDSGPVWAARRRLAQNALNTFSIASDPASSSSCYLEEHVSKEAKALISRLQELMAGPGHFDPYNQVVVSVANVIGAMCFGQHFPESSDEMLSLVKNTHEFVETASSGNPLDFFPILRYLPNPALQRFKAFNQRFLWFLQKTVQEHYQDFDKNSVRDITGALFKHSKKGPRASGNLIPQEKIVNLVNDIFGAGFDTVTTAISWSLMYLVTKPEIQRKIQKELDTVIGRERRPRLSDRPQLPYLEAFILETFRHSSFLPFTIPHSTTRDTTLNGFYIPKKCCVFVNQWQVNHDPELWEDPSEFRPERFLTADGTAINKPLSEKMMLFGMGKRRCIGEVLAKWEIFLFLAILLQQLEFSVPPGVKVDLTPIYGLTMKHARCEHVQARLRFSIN

| SMILES | Potency |
| --- | --- |
| O=C1NCN(c2ccccc2)C12CCN(CCCOc1ccc(F)cc1)CC2 | inactive |
| OCCCBr | 61.8 µM (active) |
| CCOc1nc(F)cc2nc(S(=O)(=O)Nc3c(Cl)cccc3Cl)nn12 | inactive |
| Cl/C=C\Cl | inactive |
| Cl/C=C\C[N+]12CN3CN(CN(C3)C1)C2 | inactive |
| CN1C(=O)NC(=O)C(C)(C2=CCCCC2)C1=O (configuration not stated) | inactive |
| COC(=O)c1cncn1C(C)c1ccccc1 (configuration not stated) | inactive |
| O=C(N[C@H](c1ccccc1)[C@@H]1CN2CCC1CC2)c1c(Cl)ccc(C(F)(F)F)c1Cl | inactive |
| CCOP(=O)(OCC)Oc1ccc([N+](=O)[O-])cc1 | 32.1 µM (active) and 31.7 µM (active) |
| CCCCCCCCOC(=O)c1ccc(C(=O)OCCCCCCCC)c(C(=O)OCCCCCCCC)c1 | inactive |
| II | 71 µM (active) |
| S=C=NCc1ccccc1 | 28.6 µM (active) |
| CCn1cc[n+](C)c1 | 35.5 µM (active) and inactive and 39 µM (active) |
| CCOP(O)OCC | inactive |
| O=C(Nc1ccccc1)Nc1ccnc(Cl)c1 | 20 µM (active) |
| c1ccc(CN2CCNCC2)cc1 | inactive |
| CC(C)(CCl)C(=O)Cl | inactive |
| Cc1ccccc1CCl | inactive |
| C=CC[C@]1(O)CC[C@H]2[C@@H]3CCC4=CC(=O)CCC4=C3C=C[C@@]21C | inactive |
| O=C(NCc1cccnc1)Nc1ccc([N+](=O)[O-])cc1 | 17.8 µM (active) |

target: Voltage-gated inwardly rectifying potassium channel KCNH2 (Homo sapiens) (UniProt Q12809); experiment: Human Ether-a-go-go-Related Gene (hERG) channel small molecule antagonists: fluorescence cell-based qHTS assay (AID 1671200); details: hERG-U2OS cells, FluxOR thallium flux fluorescence; series mostly up to 76.8 µM
In short: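 Channel function was assessed by thallium flux. Cells seeded the previous day and kept at 37 C took up FluxOR II dye over 1 h in the dark at room temperature, then sat another 10 min before stimulation.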

Sequence of Voltage-gated inwardly rectifying potassium channel KCNH2 (Homo sapiens) (Q12809 whole entry, looked up): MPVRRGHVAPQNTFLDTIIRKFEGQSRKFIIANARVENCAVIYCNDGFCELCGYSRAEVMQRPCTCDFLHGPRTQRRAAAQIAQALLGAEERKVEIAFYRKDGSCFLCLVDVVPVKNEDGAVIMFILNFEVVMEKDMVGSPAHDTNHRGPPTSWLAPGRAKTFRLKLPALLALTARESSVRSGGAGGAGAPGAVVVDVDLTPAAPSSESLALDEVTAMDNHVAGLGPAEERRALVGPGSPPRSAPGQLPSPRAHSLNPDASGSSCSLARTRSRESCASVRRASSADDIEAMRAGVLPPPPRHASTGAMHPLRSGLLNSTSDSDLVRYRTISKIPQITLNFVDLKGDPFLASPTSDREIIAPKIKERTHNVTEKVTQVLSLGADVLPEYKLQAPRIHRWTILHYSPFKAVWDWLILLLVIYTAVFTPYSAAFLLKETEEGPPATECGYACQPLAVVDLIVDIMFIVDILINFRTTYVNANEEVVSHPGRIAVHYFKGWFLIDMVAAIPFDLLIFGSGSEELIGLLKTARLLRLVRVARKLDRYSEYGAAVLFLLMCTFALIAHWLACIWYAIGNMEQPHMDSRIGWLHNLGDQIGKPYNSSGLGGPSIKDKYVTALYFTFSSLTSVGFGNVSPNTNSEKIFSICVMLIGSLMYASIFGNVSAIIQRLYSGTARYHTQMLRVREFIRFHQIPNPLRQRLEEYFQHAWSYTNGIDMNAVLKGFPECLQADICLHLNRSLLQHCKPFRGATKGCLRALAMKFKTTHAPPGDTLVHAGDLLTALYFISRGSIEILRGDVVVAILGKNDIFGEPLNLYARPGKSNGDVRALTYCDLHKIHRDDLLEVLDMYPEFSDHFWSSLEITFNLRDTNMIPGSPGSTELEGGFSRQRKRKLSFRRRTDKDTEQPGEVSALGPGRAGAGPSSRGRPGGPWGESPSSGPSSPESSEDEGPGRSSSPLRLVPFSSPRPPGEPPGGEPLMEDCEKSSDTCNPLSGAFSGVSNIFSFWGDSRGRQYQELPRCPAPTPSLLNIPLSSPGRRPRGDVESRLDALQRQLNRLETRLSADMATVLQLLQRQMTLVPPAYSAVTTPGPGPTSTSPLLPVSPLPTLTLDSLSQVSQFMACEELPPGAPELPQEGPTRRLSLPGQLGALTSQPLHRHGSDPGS

| SMILES | Potency |
| --- | --- |
| Cc1ccc2ccccc2c1 | inactive |
| C=CCOC(C)=O | inactive |
| O=C1NCN(c2ccccc2)C12CCN(CCCOc1ccc(F)cc1)CC2 | 0.601 µM (active) |
| CCCCCC[N+](=O)[O-] | inactive |
| OCCCBr | inactive |
| CCOc1nc(F)cc2nc(S(=O)(=O)Nc3c(Cl)cccc3Cl)nn12 | inactive |
| Cl/C=C\Cl | inactive |
| Cl/C=C\C[N+]12CN3CN(CN(C3)C1)C2 | inactive |
| C=CC(=O)OCCCCO | inactive |
| CN1C(=O)NC(=O)C(C)(C2=CCCCC2)C1=O (configuration not stated) | inactive |
| C[C@@H]1CC[C@H]2[C@@H](C)C(=O)O[C@@H]3O[C@@]4(C)CC[C@@H]1[C@]32OO4 | inactive |
| O=C(NC(=O)c1c(F)cccc1F)Nc1ccc(OC(F)(F)C(F)OC(F)(F)F)c(Cl)c1 (configuration not stated) | inactive |
| COC(=O)c1cncn1C(C)c1ccccc1 (configuration not stated) | inactive |
| O=C(N[C@H](c1ccccc1)[C@@H]1CN2CCC1CC2)c1c(Cl)ccc(C(F)(F)F)c1Cl | 39.5 µM (active) |
| O=NN1CCCCCC1 | inactive |
| CCOP(=O)(OCC)Oc1ccc([N+](=O)[O-])cc1 | inactive |
| CCCCCCCCOC(=O)c1ccc(C(=O)OCCCCCCCC)c(C(=O)OCCCCCCCC)c1 | inactive |

| SMILES | Potency |
| --- | --- |
| II | inactive |
| S=C=NCc1ccccc1 | inactive |
| CCn1cc[n+](C)c1 | inactive and 24.8 µM (active) |
| CCOP(O)OCC | inactive |
| CCBr | inactive |
| NCCCNCCCN | inactive |
| O=C(Nc1ccccc1)Nc1ccnc(Cl)c1 | inactive |
| C=CC(=O)OCC(C)C | inactive |
| CC(C)(C)C(O)C(Oc1ccc(Cl)cc1)n1cncn1 (configuration not stated) | inactive |
| N#Cc1cc(I)c(O)c(I)c1 | inactive |
| c1ccc(CN2CCNCC2)cc1 | inactive |
| CC/C(=N\OC/C=C/Cl)C1=C(O)CC(C2CCOCC2)CC1=O (configuration not stated) | inactive |
| CC(C)(CCl)C(=O)Cl | inactive |
| C=CC(=O)OC | inactive |
| Cc1ccccc1CCl | inactive |
| C=CC[C@]1(O)CC[C@H]2[C@@H]3CCC4=CC(=O)CCC4=C3C=C[C@@]21C | inactive |
| O=C(NCc1cccnc1)Nc1ccc([N+](=O)[O-])cc1 | inactive |

target: Cytochrome P450 3A4 (Homo sapiens) (UniProt P08684); experiment: Cytochrome P450 Family 3 Subfamily A Member 4 (CYP3A4) small molecule antagonists: luciferase reporter qHTS assay (AID 1671201); details: P450-Glo CYP3A4 enzyme, luciferin luminescence, 1 h; series mostly up to 115 µM
In short: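 Compounds in DMSO were pin-transferred onto CYP3A4 enzyme-substrate mix and held 10 min at room temperature. NADPH regenerating solution started the reaction for 1 h; luciferin detection reagent stopped it, and luminescence was read after 20 min.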

Sequence of Cytochrome P450 3A4 (Homo sapiens) (P08684 whole entry, looked up): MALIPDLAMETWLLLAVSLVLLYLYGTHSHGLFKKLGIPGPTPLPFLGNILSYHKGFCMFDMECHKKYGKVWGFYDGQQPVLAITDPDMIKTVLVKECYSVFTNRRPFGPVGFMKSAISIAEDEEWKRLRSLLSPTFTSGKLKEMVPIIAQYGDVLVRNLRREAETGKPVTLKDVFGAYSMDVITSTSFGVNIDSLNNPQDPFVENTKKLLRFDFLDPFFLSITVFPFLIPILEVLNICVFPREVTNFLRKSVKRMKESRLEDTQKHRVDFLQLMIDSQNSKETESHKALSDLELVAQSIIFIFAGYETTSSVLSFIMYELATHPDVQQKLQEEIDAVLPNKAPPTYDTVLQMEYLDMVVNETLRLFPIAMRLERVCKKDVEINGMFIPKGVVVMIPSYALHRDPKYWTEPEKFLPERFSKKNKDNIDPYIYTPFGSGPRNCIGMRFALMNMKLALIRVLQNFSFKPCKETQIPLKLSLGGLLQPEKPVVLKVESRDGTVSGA

| SMILES | Potency |
| --- | --- |
| Cc1ccc2ccccc2c1 | inactive |
| C=CCOC(C)=O | inactive |
| O=C1NCN(c2ccccc2)C12CCN(CCCOc1ccc(F)cc1)CC2 | inactive |
| Cl/C=C\Cl | inactive |
| C=CC(=O)OCCCCO | inactive |
| CN1C(=O)NC(=O)C(C)(C2=CCCCC2)C1=O (configuration not stated) | inactive |
| O=NN1CCCCCC1 | inactive |
| CCCCCCCCOC(=O)c1ccc(C(=O)OCCCCCCCC)c(C(=O)OCCCCCCCC)c1 | inactive |
| S=C=NCc1ccccc1 | 20.2 µM (active) |
| CCn1cc[n+](C)c1 | inactive |
| CCBr | inactive |
| Cc1c(F)c(F)c(COC(=O)C2C(/C=C(\Cl)C(F)(F)F)C2(C)C)c(F)c1F (configuration not stated) | inactive |
| C=CC(=O)OCC(C)C | inactive |
| N#Cc1cc(I)c(O)c(I)c1 | inactive |
| c1ccc(CN2CCNCC2)cc1 | inactive |
| CC/C(=N\OC/C=C/Cl)C1=C(O)CC(C2CCOCC2)CC1=O (configuration not stated) | 31.7 µM (active) |
| CC(C)(CCl)C(=O)Cl | inactive |
| Cc1ccccc1CCl | inactive |
